# Screening data as filed in PubChem.
# DENV2 CPE: inhibitors of DENV2 cytopathic effect, primary screen, cell-based, plate reader, single concentration; DENV2-infected cells, cytopathic effect rescue; CPE inhibition, % at 9.99 µM; 1.7% of 350,000 active; in the data active = CPE inhibition above about 20%, passing the limit was not always enough; inconclusive = no clear call, values can overlap the other calls; tested in BHK-21 cells;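 note: 0% = median of neutral control wells and 100% = median of positive control wells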
# PDI turbidity: inhibitors of human PDI, primary screen, biochemical, turbidity, single point, plate reader. Protein disulfide-isomerase (Homo sapiens), P07237. PDI insulin aggregation turbidity, A650, 90 min. inhibition, % at 10 µM. 0.052% of 350,000 active;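 active = mean inhibition across replicates of 30% or more, whatever share of single replicates reach that level; inconclusive = mean inhibition below 30% while every single replicate reaches 30%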
# Target sequence (P07237 whole entry, looked up): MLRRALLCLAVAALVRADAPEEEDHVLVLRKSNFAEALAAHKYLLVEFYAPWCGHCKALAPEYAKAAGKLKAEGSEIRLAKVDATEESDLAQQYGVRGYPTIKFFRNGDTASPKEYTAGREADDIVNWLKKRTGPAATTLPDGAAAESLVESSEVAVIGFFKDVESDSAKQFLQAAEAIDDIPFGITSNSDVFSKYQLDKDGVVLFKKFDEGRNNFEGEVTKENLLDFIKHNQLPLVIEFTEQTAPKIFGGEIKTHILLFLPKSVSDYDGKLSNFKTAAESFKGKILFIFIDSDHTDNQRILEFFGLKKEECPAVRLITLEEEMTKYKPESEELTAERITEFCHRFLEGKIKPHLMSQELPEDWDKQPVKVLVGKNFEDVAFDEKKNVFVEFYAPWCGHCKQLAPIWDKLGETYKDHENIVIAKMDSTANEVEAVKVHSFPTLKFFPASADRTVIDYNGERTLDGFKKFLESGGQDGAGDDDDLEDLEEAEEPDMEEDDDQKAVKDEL
# ERp5 inh: inhibitors of ERp5-driven insulin aggregation, primary screen, biochemical, turbidity, absorbance 650 nm, single point; inhibition, % at 9.99 µM; 90 min; AID 651711, 2012; 0.05% of 350,000 active;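 active = mean replicate inhibition above about 25%, with every replicate also reaching it, limit read from the data, passing the limit was not always enough; inconclusive = only one of those two criteria met; inactive = neither criterion met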
# SIRT5 inh: SIRT5 desuccinylase inhibitors, primary screen, biochemical, fluorescence imaging, single point, set 5; NAD-dependent protein deacylase sirtuin-5, mitochondrial (Homo sapiens), Q9NXA8; Purified SirT5, succinyl-peptide AMC, trypsin-coupled fluorescence; inhibition, % at 15 µM; 1.1% of 330,000 active; in the data active = inhibition above about 15%; inconclusive = no clear call, values can overlap the other calls
# Rtt109 HAT inh: inhibitors of C. albicans Rtt109/Vps75 HAT, primary screen, biochemical, ThioGlo CoA-SH fluorescence, plate reader | Histone acetyltransferase RTT109 (Candida albicans (strain SC5314 / ATCC MYA-2876)), … | inhibition, % at 34.9 µM | purified Rtt109/Vps75, 4 h | 0.16% of 330,000 active;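 active = inhibition of at least 50% in every replicate; inconclusive = best replicate reaches 50% inhibition but some replicates fall short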
# Starred values were filed as active, the others as inactive; u = inconclusive; x = not tested or not shown; ! = a repeat was not active. An excerpt weighted towards active compounds, which were near 2.3% of everything screened.
SMILES,DENV2 CPE,PDI turbidity,ERp5 inh,SIRT5 inh,Rtt109 HAT inh
Nn1c(C2CCCCC2)nc2ccccc2c1=O,2,-3,0,-9,-1
COCC(=O)Nc1ccc2c(c1)[C@@H]1C[C@H](CC(=O)NC3CCCCC3)O[C@@H](CO)[C@@H]1O2,-8,x,4,-2,x
CCC1CCCCN1CCCNC(=O)c1c(O)nc2ccccn2c1=O (configuration not stated),-2,-5,-1,32*,-7
CCCC#Cc1cnc2c(c1)C(=O)N([C@@H](C)CO)C[C@H](C)[C@H](CN(C)C(=O)c1cccc(F)c1)O2,27*,x,-12,-3,x
CC=Cc1ccc2n(c1=O)C[C@@H]1[C@@H](CO)[C@H](C(=O)NC3Cc4ccccc4C3)N(CC3CC3)[C@H]21 (mixture of isomers),75*,x,0,4,x
N#C/C(=C\c1ccncc1)c1nc2c(s1)CCCC2,8,-1,-3,-8,57*
COc1cccc(CC(NC(C)=O)C(=O)NC2CCN(S(=O)(=O)c3ccc(F)cc3)CC2)c1OC (configuration not stated),6,1,3,10,8
C[C@@H]1CN([C@@H](C)CO)C(=O)c2cc(NC(=O)CCCN(C)C)ccc2O[C@@H](C)CCCCO[C@@H]1CN(C)S(=O)(=O)c1ccccc1,31*,x,0,-4,x
C[C@@H]1CCCCO[C@@H](CN(C)CC2CCCCC2)[C@H](C)CN([C@H](C)CO)C(=O)c2cc(NS(=O)(=O)c3cn(C)cn3)ccc2O1,2,x,3,2,x
COc1ccc(-n2c(=S)[nH]c3ncccc3c2=O)cc1,9,2,-5,15*,-4
C(=C(c1ccccc1)c1ccccc1)c1ccccn1,54*,-1,7,x,-6
C[C@@H]1CCCCO[C@@H](CN(C)C(=O)C2CCCCC2)[C@@H](C)CN([C@H](C)CO)C(=O)c2cc(NC(=O)Nc3cccc4ccccc34)ccc2O1,22*,x,2,1,x
Cc1ccc(S(=O)(=O)N(C)c2ccc(C(=O)N3CCN(Cc4ccc5c(c4)OCO5)CC3)cc2)cc1,x,-1,x,x,-4
CNC[C@@H]1Oc2ccc(NC(=O)Nc3cccc4ccccc34)cc2C(=O)N([C@H](C)CO)C[C@H]1C,-5,x,-5,2,x
C[C@H](CO)N1C[C@H](C)[C@@H](CN(C)S(=O)(=O)c2ccccc2)Oc2ccc(NS(=O)(=O)c3cccs3)cc2CC1=O,-1,x,3,1,x
Cc1ccc(-c2cnc3c(c2)C(=O)N([C@@H](C)CO)C[C@H](C)[C@@H](CN(C)C(=O)c2ccccc2)O3)cc1,-3,x,-8,1,x
COCC(=O)N1C[C@@H]2[C@H](c3ccccc31)[C@H](CO)N2C(=O)C1CCCCC1,x,x,2,-2,x
O=C(Nc1ccccc1F)N1CCCCN2[C@H](CO)[C@@H](c3ccc(C#Cc4ccccc4)cc3)[C@@H]2C1,21*,x,-3,6,x
CS(=O)(=O)Nc1ccc2c(c1)[C@H]1C[C@@H](CC(=O)NCC3CC3)O[C@@H](CO)[C@H]1O2,0,x,2,-1,x
O=C(C[C@H]1CC[C@H]2[C@@H](COC[C@@H](O)CN2Cc2cccc(C(F)(F)F)c2)O1)NCCc1ccccc1,26*,x,-23,0,x
Cc1ccccc1S(=O)(=O)N[C@H]1CC[C@@H](CCn2cc(-c3ccc(F)cc3)nn2)O[C@@H]1CO,4,x,-2,-5,x
Cc1cccc(S(=O)(=O)N2CC[C@@H]3[C@H](CO)N(C)c4ccc(-c5ccccc5F)cc4[C@@H]32)c1,-8,x,1,5,x
C/C(C=O)=C/c1ccccc1,91*,x,-1,x,3
COc1cccc(S(=O)(=O)N[C@H]2C=C[C@H](CC(=O)NCc3ccncc3)O[C@H]2CO)c1,28*,x,-5,-10,x
O=C(C[C@H]1CC[C@@H]2[C@H](COC[C@@H](O)CN2S(=O)(=O)c2cccc(Cl)c2)O1)Nc1ccccc1,-4,x,6,-2,x
SMILES,DENV2 CPE,PDI turbidity,ERp5 inh,SIRT5 inh,Rtt109 HAT inh
COc1ccc(OC)c(S(=O)(=O)N(C)CC(=O)N2CCCCC2)c1,6,11,3,-2,6
COc1cccc(-c2ccc([C@H]3[C@@H](CO)N4C(=O)CNC[C@@H]34)cc2)c1,-4,x,2,0,x
CCCNC(=O)[C@H]1[C@H](CO)[C@H]2Cn3c(cccc3=O)[C@@H]1N2CCC(F)(F)F,20*,x,-2,5,x
O=C(CCN1CCCCC1)NCC[C@H]1CC[C@H](NC(=O)C2CCC2)[C@H](CO)O1,-8,x,-8,3,x
C[C@H](CO)N1C[C@H](C)[C@@H](CN(C)Cc2ccccn2)Oc2ncc(Br)cc2C1=O,11,-3,-3,25*!,x
COc1cccc(NC(=O)N[C@@H]2CC[C@@H](CC(=O)N3CCOCC3)O[C@@H]2CO)c1,64*,x,-1,0,x
C[C@@H]1CN([C@@H](C)CO)C(=O)c2cccc(NS(C)(=O)=O)c2O[C@H]1CN(C)C(=O)Nc1ccc(C(F)(F)F)cc1,79*,x,1,1,x
C[C@@H]1CCCCO[C@@H](CN(C)Cc2ccc(C(F)(F)F)cc2)[C@H](C)CN([C@H](C)CO)C(=O)c2cc(NC(=O)Cc3ccccc3)ccc2O1,40*,x,-2,3,x
CC(C)=C1C(=O)NN(c2ccc(F)c(Cl)c2)C1=O,x,12,-4,5,24
Cc1ccc(S(=O)(=O)Nc2ccc3c(c2)C(=O)N([C@@H](C)CO)C[C@@H](C)[C@H](CN(C)C(=O)c2ccccc2)OCCCC[C@@H](C)O3)cc1,-4,x,1,1,x
Cc1ccc2oc3c(c(=O)c2c1)C(c1cccc(Cl)c1)N(CCCN1CCOCC1)C3=O (configuration not stated),55*,-8,0,x,6
COC(=O)c1cn(C(=O)OC)c2ccccc12,x,-3,x,x,6
COc1ccc(/C=C2\SC(=O)N(CCCC(=O)Nc3ccc(C(=O)O)cc3)C2=O)cc1,97*,-5,-1,x,x
